Results taken from PubChem BioAssay AID2653 (National Center for Advancing Translational Sciences (NCATS), 2010).
Inconclusive results are not listed. Activity calls are given as the source filed them. The call rests on the fitted dose curve; in most records, active means well fitted curve in the direction sought with a large enough effect; inconclusive means small, poorly fitted or top-dose-only effect, or another doubt; inactive means no such curve, though single readings can be large or run the other way.

Experiment: Secondary Assay for Activators of Human Pyruvate Kinase M2 isoform - Cell Titer Glo Cytotoxicity for Probe SAR
Details: HeLa viability, CellTiter-Glo ATP luminescence, 24 h; series mostly up to 58.2 µM
Method in brief: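 Cytotoxicity read as ATP content (CellTiter-Glo luminescence) in HeLa cells after 24 h compound exposure at 37 C, following 24 h pre-plating at 500 cells/well; doxorubicin as control.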

SMILES	outcome
COc1ccc(Nc2c(-c3ccc(C)o3)nc3ccccn23)cc1	inactive
CCCCN1C(=O)c2ccccc2C1=O	inactive
CC(=O)Nc1ccc(S(=O)(=O)Nc2ccc(C)c(C)c2)cc1	inactive
O=C1CCc2cc(S(=O)(=O)Nc3ccccc3F)ccc2N1	inactive
Cc1ccc(NS(=O)(=O)c2cc3c(cc2Br)NC(=O)CO3)cc1C	inactive
COc1ccc(OC2=NS(=O)(=O)c3ccccc32)cc1	inactive
Cc1ccc(N[S+](=O)([O-])c2cc3c(cc2CCc2ccccc2)NC(=O)CO3)cc1C	inactive
CSc1cc2c(s1)c1cnn(Cc3cccc(N)c3)c(=O)c1n2C	inactive
Cc1ccc(NS(=O)(=O)c2ccc3c(c2)NC(=O)CO3)cc1C	inactive
COc1ccc(-c2nc3ccccn3c2Nc2ccccc2C)cc1	inactive
Cc1ccc(N(C)S(=O)(=O)c2ccc3c(c2)CCC(=O)N3)cc1C	inactive
O=S1(=O)N=C(Oc2ccc(Cl)cc2)c2ccccc21	inactive
Cc1ccc(NS(=O)(=O)c2ccc3ccccc3c2)cc1C	inactive
O=C1CCc2cc(S(=O)(=O)Nc3ccccn3)ccc2N1	inactive
Cc1ccc(NS(=O)(=O)c2cccc(F)c2)cc1C	inactive
O=C1CCc2cc(S(=O)(=O)Nc3ccc4ncccc4c3)ccc2N1	inactive
Cc1ccc(NS(=O)(=O)c2ccc(F)cc2)cc1C	inactive
Cc1ccn2c(NC3CCCCC3)c(-c3ccc(C)o3)nc2c1	inactive
O=C1CCc2cc(S(=O)(=O)Nc3ccc(Cl)cc3)ccc2N1	inactive
Cc1ccc(NS(=O)(=O)c2cc3c(cc2F)NC(=O)CC3)cc1C	inactive
